Experimental data from PubChem BioAssay AID1159580 (chemical genetic matrix, 2015).
Where “and” joins values, the source holds several entries; their conditions need not be identical. Identical values can stand only once. Screen size: about 5,500 compounds; about 2,000 (36%) were called active. Inconclusive results (about 18%) are left out. No stated cut-off is given here; in the data, active means normalized growth mostly below about 0.91 (no sharp cut-off); inconclusive means no clear call, values can overlap the other calls; inactive means mostly above about 0.92. The list shows a part of the results.

Assay: chemical genetic growth profiling, strain panel (AID 1159580);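 further: tested at 20 µM; growth read once vehicle control cultures reached saturation at 30 °C; 1 = growth at the plate median or of vehicle wells; lower values mean less growth of the strain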
Details: S. cerevisiae deletion strains, growth OD

Measured: normalized growth

Cc1c(C)c2c(c(C)c1O)CCC(C)(CCCC(C)CCCC(C)CCCC(C)C)O2 (stereo not drawn)
inactive: locus YAL021C, strain ccr4, hits give low values 1 | locus YAL026C, strain drs2, hits give low values 0.972 | locus YAL030W, strain snc1, hits give low values 0.983 | locus YBL061C, strain skt5, hits give low values 0.989 | locus YBR009C, strain hhf1, hits give low values 0.965 | locus YBR021W, strain FUR4, hits give low values 1.03 | locus YBR023C, strain chs3, hits give low values 0.988 | locus YBR171W, strain sec66, hits give low values 0.986 | locus YBR229C, strain ROT2, hits give low values 1 | locus YBR231C, strain swc5, hits give low values 0.935 | locus YBR279W, strain paf1, hits give low values 0.99 | locus YCL011C, strain gbp2, hits give low values 0.972 | locus YCL016C, strain dcc1, hits give low values 0.982 | locus YCL029C, strain bik1, hits give low values 1 | locus YCL061C, strain MRC1, hits give low values 0.987 | locus YCL069W, strain vba3, hits give low values 0.988 | locus YCR088W, strain abp1, hits give low values 0.985 | locus YDL005C, strain med2, hits give low values 0.983 | locus YDL035C, strain GPR1, hits give low values 1.02 | locus YDL040C, strain nat1, hits give low values 0.99 | locus YDL074C, strain BRE1, hits give low values 1.02 | locus YDL101C, strain DUN1, hits give low values 1.01 | locus YDL134C, strain PPH21, hits give low values 1.01 | locus YDL185W, strain tfp1, hits give low values 1 | locus YDL192W, strain arf1, hits give low values 1.02 | locus YDR001C, strain nth1, hits give low values 0.981 | locus YDR069C, strain doa4, hits give low values 0.968 | locus YDR101C, strain arx1, hits give low values 1.01 | locus YDR137W, strain rgp1, hits give low values 0.966 | locus YDR150W, strain NUM1, hits give low values 1.01 | locus YDR159W, strain sac3, hits give low values 0.956 | locus YDR162C, strain NBP2, hits give low values 0.993 | locus YDR195W, strain ref2 0.949 | locus YDR297W, strain sur2, hits give low values 0.978 | locus YDR318W, strain mcm21, hits give low values 1 | locus YDR334W, strain swr1, hits give low values 0.985 | locus YDR335W, strain msn5, hits give low values 0.988 | locus YDR388W, hits give low values 0.976 | locus YDR392W, strain spt3, hits give low values 0.929 | locus YDR502C, strain sam2, hits give low values 0.987 | locus YEL003W, strain gim4, hits give low values 0.979 | locus YEL037C, strain rad23, hits give low values 0.987 | locus YEL061C, strain CIN8 (second series), hits give low values 0.983 | locus YEL061C, strain CIN8, hits give low values 1.01 | locus YER015W, strain faa2, hits give low values 0.986 | locus YER016W, strain bim1, hits give low values 0.975 | locus YER110C, hits give low values 1 | locus YER111C, strain swi4, hits give low values 0.985 | locus YER155C, strain BEM2 (second series), hits give low values 0.97 | locus YER155C, strain BEM2, hits give low values 1 | locus YER167W, strain BCK2, hits give low values 1.01 | locus YFR010W, strain ubp6, hits give low values 0.988 | locus YGL078C, strain dbp3, hits give low values 0.999 | locus YGL086W, strain mad1, hits give low values 1.02 | locus YGL167C, strain pmr1, hits give low values 0.968 | locus YGL173C, strain kem1, hits give low values 0.985 | locus YGL227W, strain vid30, hits give low values 0.977 | locus YGL240W, strain doc1, hits give low values 0.981 | locus YGL248W, strain PDE1, hits give low values 1.01 | locus YGL253W, strain hxk2, hits give low values 0.995 | locus YGR078C, strain PAC10, hits give low values 1 | locus YGR135W, strain pre9, hits give low values 1.02 | locus YGR229C, strain SMI1, hits give low values 1.02 | locus YGR252W, strain gcn5, hits give low values 0.95 | locus YHR013C, strain ard1, hits give low values 0.928 | locus YHR027C, strain rpn1, hits give low values 0.993 | locus YHR030C, strain SLT2, hits give low values 1.01 and 0.996 | locus YHR079C, strain IRE1 (second series), hits give low values 1 | locus YHR079C, strain IRE1, hits give low values 1.02 | locus YHR094C, strain hxt1, hits give low values 1 | locus YHR129C, strain ARP1, hits give low values 1.01 | locus YHR142W, strain chs7, hits give low values 0.994 | locus YHR200W, strain rpn10, hits give low values 0.995 | locus YIL066C, strain RNR3, hits give low values 1.01 | locus YIL073C, strain SPO22, hits give low values 1.05 | locus YIL125W, strain kgd1, hits give low values 1.03 | locus YIR030C, strain dcg1, hits give low values 0.997 | locus YJL092W, strain hpr5, hits give low values 0.975 | locus YJL095W, strain BCK1 (second series), hits give low values 0.989 | locus YJL095W, strain BCK1, hits give low values 0.998 and 1 | locus YJL115W, strain asf1, hits give low values 0.985 | locus YJL129C, strain trk1, hits give low values 1.02 | locus YJL134W, strain LCB3, hits give low values 1 | locus YJL154C, strain vps35, hits give low values 0.987 | locus YJL164C, strain tpk1, hits give low values 1.01 | locus YJL166W, strain qcr8, hits give low values 0.993 | locus YJL168C, strain set2, hits give low values 1 | locus YJL187C, strain SWE1 (second series), hits give low values 0.997 | locus YJL187C, strain SWE1, hits give low values 0.982 | locus YJR043C, strain POL32, hits give low values 1 | locus YJR066W, strain TOR1, hits give low values 0.972 | locus YKL009W, strain mrt4, hits give low values 0.969 | locus YKL068W, hits give low values 0.993 | locus YKL085W, strain MDH1 (second series), hits give low values 0.99 | locus YKL085W, strain MDH1, hits give low values 0.99 | locus YKL160W, strain elf1, hits give low values 1.01 | locus YKL190W, strain CNB1, hits give low values 1 | locus YKR001C, strain vps1, hits give low values 0.996 | locus YKR026C, strain gcn3, hits give low values 0.986 | locus YKR091W, strain srl3, hits give low values 0.982 | locus YLL001W, strain dnm1, hits give low values 0.983 | locus YLL026W, hits give low values 0.982 | locus YLL041C, strain sdh2, hits give low values 0.985 | locus YLR027C, strain aat2, hits give low values 0.993 | locus YLR039C, strain RIC1, hits give low values 1.02 | locus YLR058C, strain SHM2, hits give low values 1 | locus YLR102C, strain apc9, hits give low values 1 | locus YLR113W, strain HOG1, hits give low values 0.966 | locus YLR221C, strain rsa3, hits give low values 1.01 | locus YLR258W, strain gsy2, hits give low values 0.967 | locus YLR262C, strain YPT6 (second series), hits give low values 0.98 | locus YLR262C, strain YPT6, hits give low values 1.01 | locus YLR268W, strain sec22, hits give low values 1.01 | locus YLR320W, strain mms22, hits give low values 0.988 | locus YLR330W, strain CHS5, hits give low values 1 | locus YLR342W, strain FKS1 (second series), hits give low values 1.02 | locus YLR342W, strain FKS1, hits give low values 0.978 | locus YLR357W, strain rsc2, hits give low values 1 | locus YLR370C, strain arc18, hits give low values 0.995 | locus YLR371W, strain rom2, hits give low values 1.04 | locus YLR384C, strain iki3, hits give low values 0.978 | locus YLR418C, strain cdc73, hits give low values 0.968 | locus YML016C, strain PPZ1, hits give low values 1 | locus YML032C, strain rad52, hits give low values 0.987 | locus YML120C, strain ndi1, hits give low values 1.03 | locus YML124C, strain tub3, hits give low values 0.993 | locus YMR058W, strain fet3, hits give low values 1.01 | locus YMR078C, strain ctf18, hits give low values 1.02 | locus YMR125W, strain sto1, hits give low values 0.95 | locus YMR129W, hits give low values 0.979 | locus YMR205C, strain PFK2, hits give low values 0.933 | locus YMR223W, strain ubp8, hits give low values 1 | locus YMR231W, strain pep5, hits give low values 0.977 | locus YMR263W, strain SAP30, hits give low values 1.01 | locus YMR307W, strain GAS1, hits give low values 1.01 | locus YNL067W, strain RPL9B, hits give low values 1 | locus YNL071W, strain lat1, hits give low values 0.994 | locus YNL153C, strain GIM3, hits give low values 1.01 | locus YNL183C, strain NPR1, hits give low values 0.961 | locus YNL209W, strain ssb2, hits give low values 0.984 | locus YNL233W, strain BNI4, hits give low values 1.02 | locus YNL248C, strain rpa49, hits give low values 1.03 | locus YNL250W, strain rad50, hits give low values 1.01 | locus YNL271C, strain bni1, hits give low values 0.988 | locus YNL298W, strain CLA4, hits give low values 0.965 | locus YNL307C, strain MCK1, hits give low values 1 | locus YNL322C, strain KRE1 (second series), hits give low values 0.994 | locus YNL322C, strain KRE1, hits give low values 1 | locus YNR049C, strain mso1, hits give low values 0.988 | locus YNR052C, strain pop2, hits give low values 1.02 | locus YOL012C, strain htz1 0.962 | locus YOL147C, strain pex11, hits give low values 0.997 | locus YOR001W, strain rrp6, hits give low values 1.02 | locus YOR061W, strain CKA2, hits give low values 1.01 | locus YOR069W, strain VPS5, hits give low values 1 | locus YOR070C, strain gyp1, hits give low values 0.988 | locus YOR080W, strain dia2, hits give low values 0.985 | locus YOR083W, strain WHI5, hits give low values 1.01 | locus YOR106W, strain vam3, hits give low values 1.01 | locus YOR136W, strain idh2, hits give low values 1.01 | locus YOR144C, strain elg1, hits give low values 0.985 | locus YOR184W, strain ser1, hits give low values 0.999 | locus YOR231W, strain MKK1, hits give low values 0.972 | locus YOR265W, strain rbl2, hits give low values 0.996 | locus YOR270C, strain vph1, hits give low values 1.09 | locus YOR290C, strain snf2, hits give low values 1 | locus YOR316C, strain cot1, hits give low values 0.995 | locus YPL051W, strain arl3, hits give low values 1.01 | locus YPL055C, strain LGE1, hits give low values 1.01 | locus YPL078C, strain atp4, hits give low values 1.02 | locus YPL106C, strain sse1, hits give low values 0.966 | locus YPL240C, strain hsp82, hits give low values 0.98 | locus YPL256C, strain CLN2, hits give low values 1.02 | locus YPR119W, strain clb2, hits give low values 0.997 | locus YPR141C, strain kar3, hits give low values 1 | locus YPR163C, strain tif3, hits give low values 1 | locus YPR167C, strain met16, hits give low values 0.984 | strain wtn01, hits give low values 1.01
